This is an account of results in ChEMBL document CHEMBL1157539, “Thousands of chemical starting points for antimalarial lead identification” (Nature, 2010).

Holding throughout (format): functional
Test [1] relates to Plasmodium falciparum. Nature of the test: GSK_TCMDC: Inhibition of Plasmodium falciparum 3D7 in whole red blood cells, using parasite LDH activity as an index of growth. Test compounds present at 2uM.
Test [2] concerns Plasmodium falciparum. Nature of the test: GSK_TCMDC: Inhibition of Plasmodium falciparum Dd2 in whole red blood cells, using parasite LDH activity as an index of growth. Test compounds present at 2uM.
The test system of another test is HepG2. Nature of the test: GSK_TCMDC: Percent inhibition of human HepG2 cell line. Test compounds present at 10uM.

Molecules are shown by their SMILES.

As to `CC1(C)CCCN(Cc2c(O)ccc3c(O)c(-c4nc5ccccc5s4)c(=N)oc23)C1`, the Inhibition amounted to 100% in the test with Plasmodium falciparum [1], 100% in the test with Plasmodium falciparum [2] and 20% in the test on HepG2.
Regarding `CC(=O)Nc1ccc(C(=O)Nc2ccc(-c3cccc(-c4nc5cccc(C)c5[nH]4)c3)cc2)cn1`, the figures for the Inhibition in the test with Plasmodium falciparum [1], in the test on Plasmodium falciparum [2] and in the test on HepG2 were 99%, 74% and 36%, respectively.
As for `COc1ccc2nccc([C@@H](O)CN3CCC(NC(=O)/C=C/c4cccc(C)c4)CC3)c2c1`, the Inhibition in the test on Plasmodium falciparum [1] is recorded as 84%; with Plasmodium falciparum [2] it was 28%; with HepG2, 16%.
Consider `CCN1CCN(C(=O)NC(C(=O)N2CCCC(COc3ccc(Cc4ccccc4)cc3)C2)c2cccs2)C(=O)C1=O` (centres undefined), for which the Inhibition in the test on Plasmodium falciparum [1] is recorded as 95%; in the test with Plasmodium falciparum [2], 87%; in the test with HepG2, 12%.
As for `CN(C)C(CNC(=O)c1cc(-c2ccncc2)c(-c2ccc(NC(=O)Nc3ccccc3)cc2)o1)c1ccccc1.O=C(O)C(F)(F)F` (centres undefined), the Inhibition was found to be 100% in the test on Plasmodium falciparum [1], 96% in the test with Plasmodium falciparum [2] and 19% in the test with HepG2.
For `c1cncc(CNc2ncc(-c3ccsc3)c(-c3nccs3)n2)c1` the same measures were 81%, 63% and 0%.
With `CN(C(=O)Cc1ccc(Cl)cc1)C1CCN(CCCCCNC(=O)/C=C/c2ccc(Cl)c(Cl)c2)CC1`, the Inhibition was 83% with Plasmodium falciparum [1], 16% with Plasmodium falciparum [2] and 69% in the test on HepG2.
Consider `Cl.O=C(Nc1ccc2c(c1)CNCC2)c1ccc(-c2ccc(Cl)cc2)cc1`, for which the Inhibition worked out at 96% in the test with Plasmodium falciparum [1], 28% in the test with Plasmodium falciparum [2] and 52% with HepG2.
In the same order, the values of `C=CCOC(=O)N1CCC(CNCc2cccc(-c3cccc(-c4nc5ccccc5[nH]4)c3)c2)C1.O=C(O)C(F)(F)F` (centres undefined) are 100%, 46% and 16%.
In the case of `Nc1ncc(-c2ccc(NC(=O)Nc3cc(C(F)(F)F)ccc3F)cc2)c(N)n1.O=C(O)C(F)(F)F`, the Inhibition with Plasmodium falciparum [1] amounted to 99%; in the test with Plasmodium falciparum [2], 21%; in the test with HepG2, 96%.
For `CCNc1cc(C(=O)N[C@@H](Cc2ccccc2)[C@H](O)CNCc2ccc3c(c2)OCCO3)cc(N2CCCCS2(=O)=O)c1.O=CO`, the Inhibition is 95% with Plasmodium falciparum [1], 45% with Plasmodium falciparum [2] and 0% in the test on HepG2.
For `C/N=C(/Nc1c(Cl)cccc1Cl)N(C)C.O=C(O)/C=C/C(=O)O` the same measures were 98%, 1% and 0%.
With `COc1cc(/C=C/C(=O)NC2CCC(N3CCC(c4ccccc4C)CC3)CC2)cc(OC)c1` (centres undefined), the Inhibition in the test with Plasmodium falciparum [1] is listed as 89%; in the test on Plasmodium falciparum [2] it was 11%; with HepG2, 51%.
For `O=C(Nc1cccc(CN2CCCN(Cc3ncc[nH]3)CC2)c1)c1ccc2ccccc2c1.O=C(O)C(F)(F)F` the same measures were 100%, 2% and 13%.
In the same order, the values of `Cc1ccc(-c2ccc3c(c2)C=C(C(=O)NC2CCN(CCNC(=O)c4cccs4)CC2)CCC3)cc1.O=C(O)C(F)(F)F` are 90%, 30% and 27%.
Take `COc1cc(C2=NN(S(=O)(=O)c3c(C)cc(C)cc3C)CCCC2)ccc1Cl`: the Inhibition in the test with Plasmodium falciparum [1] is on record as 85%; in the test with Plasmodium falciparum [2] it was 76%; in the test with HepG2, 9%.
`COc1cc(-c2ccccc2)ccc1C(=O)Nc1ccc2c(c1)N(C)CCC2`: the results for the Inhibition with Plasmodium falciparum [1], in the test on Plasmodium falciparum [2] and with HepG2 were 85%, 75% and 15%, respectively.
Take `N#Cc1ccc(CN2CCCN(Cc3cccc(NC(=O)c4ccc(Cl)c(Cl)c4)c3)CC2)cc1.O=C(O)C(F)(F)F`: the Inhibition in the test on Plasmodium falciparum [1] is reported as 95%; in the test with Plasmodium falciparum [2], 10%; in the test with HepG2 it was 19%.
Consider `CN(C)c1cccc2c(S(=O)(=O)Nc3cccc(CCN4CCC(N5CCCCC5)CC4)c3)cccc12`, for which the Inhibition in the test with Plasmodium falciparum [1] is given as 98%; in the test with Plasmodium falciparum [2], 54%; with HepG2, 41%.
For `COc1ccc(CCNC(=O)c2cnc3c(c2)nc(-c2c[nH]c(-c4ccccc4)n2)n3CCc2c[nH]cn2)cc1`, the Inhibition with Plasmodium falciparum [1] turned out to be 96%; in the test with Plasmodium falciparum [2], 70%; with HepG2, 16%.
For `Oc1cc(NC[C@@H]2CCC[C@@H]2NCc2ccc(Cl)c(Cl)c2)nc2ccccc12` the same measures were 100%, 75% and 9%.
On to `CCOC(=O)/C(=N\OC(C(=O)OC(C)(C)C)c1ccccc1)c1csc(NC(c2ccccc2)(c2ccccc2)c2ccccc2)n1` (centres undefined), for which the Inhibition came to 89% with Plasmodium falciparum [1], 68% in the test with Plasmodium falciparum [2] and 14% in the test with HepG2.
Consider `CCCc1cn2c3c(cc(C(=O)N[C@@H](Cc4ccccc4)[C@H](O)CNC4CCOCC4)cc13)N(C)S(=O)(=O)CC2.O=CO`, for which the Inhibition in the test with Plasmodium falciparum [1] is given as 99%; in the test on Plasmodium falciparum [2], 98%; in the test with HepG2, 1%.
In the same order, the values of `Nc1nc(-c2ccc3c(Nc4ccc(F)c(Cl)c4)ccnc3c2)cs1` are 100%, 88% and 13%.
For the compound `Cc1cc(N(C)C)nc(Nc2ccc(NC(=O)Nc3ccccc3)cc2)n1`, the figures for the Inhibition with Plasmodium falciparum [1], with Plasmodium falciparum [2] and in the test on HepG2 were 100%, 100% and 10%, respectively.
Take `COc1cc(Br)ccc1N1CCN(CCCCNC(=O)c2ccc(NC(=O)c3ccc(Cl)cc3)cc2)CC1.Cl`: the Inhibition amounted to 96% with Plasmodium falciparum [1], 33% in the test with Plasmodium falciparum [2] and 55% in the test with HepG2.
Regarding `CCOc1ccc(-c2cc3nc(C4CCNCC4)c(C(=O)Nc4ccc(C)cc4Cl)cn3n2)cc1.Cl`, the results for the Inhibition with Plasmodium falciparum [1], with Plasmodium falciparum [2] and in the test with HepG2 were 95%, 22% and 63%, respectively.
On to `O=C(Cc1cccs1)NC(CCCN1CCC(Oc2cccc(Cl)c2)CC1)c1ccc(Cl)c(Cl)c1` (centres undefined), for which the Inhibition was 86% with Plasmodium falciparum [1], 70% in the test on Plasmodium falciparum [2] and 39% in the test with HepG2.
`CC(=O)c1c(Nc2c(C)cc(C)cc2C)oc(C)cc1=O`: the Inhibition in the test on Plasmodium falciparum [1] is reported as 95%; with Plasmodium falciparum [2] it was 83%; with HepG2 it was 7%.
For `COc1ccccc1N(C)CCNc1cc(C)nc(Nc2ccccc2)n1`, the Inhibition in the test on Plasmodium falciparum [1] is given as 96%; with Plasmodium falciparum [2] it was 13%; with HepG2, 10%.
Turning to `O=C(/C=C/c1ccc(Cl)c(Cl)c1)NCCCCCN1CCN(C(=O)Nc2ccc(Cl)c(C(F)(F)F)c2)CC1`, the Inhibition in the test with Plasmodium falciparum [1] came out at 100%; in the test with Plasmodium falciparum [2], 0%; in the test with HepG2 it was 22%.
Take `FC(F)(F)c1ccc2[nH]c(-c3cccc(-c4cccc(CNCCN5CCNCC5)c4)c3)nc2c1.O=C(O)C(F)(F)F`: the values for the Inhibition with Plasmodium falciparum [1], in the test on Plasmodium falciparum [2] and with HepG2 were 92%, 18% and 29%, respectively.
In the case of `CC(CN(C)C)C(=O)Nc1ccc(-c2csc(-c3nc4ccccc4[nH]3)c2)cc1` (centres undefined), the results for the Inhibition with Plasmodium falciparum [1], in the test on Plasmodium falciparum [2] and in the test with HepG2 were 84%, 19% and 28%, respectively.
Consider `Cc1ccc2cc(NC(=O)c3cccc(C(=O)Nc4ccc5nc(C)ccc5c4)n3)ccc2n1`, for which the Inhibition in the test on Plasmodium falciparum [1] was 92%; with Plasmodium falciparum [2], 23%; with HepG2 it was 21%.
As to `CCNC1=NC2=C(CC(C(C)(C)C)CC2)C2(CCC(C(C)(C)C)CC2)S1.Cl` (centres undefined), the Inhibition in the test on Plasmodium falciparum [1] came to 99%; with Plasmodium falciparum [2], 99%; with HepG2 it was 40%.
Turning to `COc1ccccc1-c1csc(C(=O)NC2CCCCN(Cc3ccc(C(C)(C)C)cc3)C2)c1.O=C(O)C(F)(F)F` (centres undefined), the Inhibition in the test with Plasmodium falciparum [1] was determined as 99%; in the test with Plasmodium falciparum [2] it was 8%; with HepG2, 13%.
For `Fc1cccc(Nc2nc(NCc3ccc(OCc4ccccc4)cc3)nc(Nc3cccc(F)c3)n2)c1`, the Inhibition in the test with Plasmodium falciparum [1] came out at 84%; with Plasmodium falciparum [2], 14%; in the test on HepG2, 5%.
As to `COc1ccc(-c2cccc(NC(=O)c3cccc(Cl)c3)c2)cc1CN1CCCC1.O=C(O)C(F)(F)F`, the Inhibition in the test on Plasmodium falciparum [1] amounted to 99%; in the test with Plasmodium falciparum [2], 66%; in the test with HepG2 it was 45%.
Turning to `CCCCN(CCCC)CCCCNc1c2ccccc2nc2ccccc12.Cl`, the Inhibition with Plasmodium falciparum [1] amounted to 100%; with Plasmodium falciparum [2], 100%; in the test on HepG2, 36%.
With `CC1(C)N=C(N)N=C(N)N1OCCCCON1C(N)=NC(N)=NC1(C)C`, the Inhibition with Plasmodium falciparum [1] amounted to 97%; in the test on Plasmodium falciparum [2] it was 95%; in the test on HepG2, 54%.
Take `Br.NC1=NC2(CCCCC2)N(OCCCCCCC2CCCCC2)C(N)=N1`: the Inhibition is reported as 97% in the test with Plasmodium falciparum [1], 49% in the test on Plasmodium falciparum [2] and 77% in the test with HepG2.
`O=C(/C=C/c1ccc(Cl)c(Cl)c1)NC1CCC(CN2CCC(c3c[nH]c4ccncc34)CC2)CC1` (centres undefined): the Inhibition with Plasmodium falciparum [1] was found to be 100%; in the test on Plasmodium falciparum [2], 96%; with HepG2 it was 16%.
For `O=C(O)C(F)(F)F.c1cncc(CCNCc2ccc(-c3ccc(CNC4Cc5ccccc5C4)cc3)cc2)c1`, the Inhibition turned out to be 92% with Plasmodium falciparum [1], 29% with Plasmodium falciparum [2] and 32% with HepG2.
As for `COc1cc(C2CCN(CCCCNC(=O)c3ccc(NC(=O)c4ccc(Cl)c(Cl)c4)cc3)CC2)ccc1OC(C)C`, the Inhibition in the test on Plasmodium falciparum [1] was found to be 100%; in the test on Plasmodium falciparum [2], 96%; with HepG2 it was 45%.
As to `CN(C)CCNCc1cccc(-c2ccc3c(Nc4ccc(Oc5ccccn5)cc4)ccnc3c2)c1`, the Inhibition in the test with Plasmodium falciparum [1] worked out at 99%; in the test on Plasmodium falciparum [2], 100%; in the test with HepG2 it was 27%.
For the compound `Oc1ccccc1CN1CCCC(COC(c2ccc(F)cc2)c2ccc(F)cc2)C1` (centres undefined), the Inhibition in the test with Plasmodium falciparum [1] was 97%; with Plasmodium falciparum [2], 98%; in the test with HepG2, 19%.
For the compound `COc1cc2nc(NCc3ccccc3)nc(NCc3ccccc3)c2cc1OC`, the Inhibition in the test with Plasmodium falciparum [1] was determined as 100%; in the test on Plasmodium falciparum [2], 100%; in the test on HepG2, 66%.
On to `COc1cc(C)ccc1S(=O)(=O)N1CCCCC(c2ccc(C(F)(F)F)cc2)=N1`, for which the Inhibition with Plasmodium falciparum [1] was 92%; in the test on Plasmodium falciparum [2], 89%; with HepG2, 16%.
